Screens from PubChem.
A selection: hits, their analogues and other compounds. The true share with any hit is near 19%.
HepG2 viability = kills HepG2 cells in TGF-b inhibitor counter-screen; HepG2 CAGA-GFP viability, ATP luminescence, 18 h; Potency, µM (highest dose often 46.1 µM), most hits filed as cytotoxic; actives 0.76% (n = 410,000)
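HepG2 CAGA-GFP cells (1000/well, DMEM with 1% FBS) received compound, then TGF-beta at 500 pg/mL final, and were incubated 18 hours at 37 degrees C. Viability was read by CellTiter-Glo luminescence. Media-only wells were set as complete cell-killing and DMSO as no toxicity.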
TDP1 cell CPT = growth inhibition of DT40 Tdp1-/-;hTDP1 cells with camptothecin (screen for TDP1 inhibitors); chicken DT40 Tdp1-/-;hTDP1 cells + 20 nM CPT, ATP luminescence, 48 h; Potency, µM (series often up to 46.2 µM), most hits filed as inhibitors; actives 12% (n = 420,000); AID 686979; further: nearly all actives have a fitted effect of over 55% in size
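Chicken DT40 Tdp1-/- cells complemented with human TDP1, 400 cells/well, exposed to compounds plus 20 nM camptothecin for at least 48 h at 37 C; viability read as ATP content by CellTiter-Glo luminescence.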
TGFb SMAD3 inh = blocks TGF-b signaling; HepG2 CAGA-GFP TGF-b/SMAD3 reporter, GFP fluorescence, 18 h; TGF-beta stimulated, 500 pg/mL final; AID 588855; Potency, µM (top dose mostly 46.1 µM), usual class: inhibitors; actives 1.2% (n = 410,000); further: nearly all actives have a fitted effect of over 65% in size
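Inhibition was scored as loss of TGF-beta-induced (500 pg/mL final, 18 hours, 37 degrees C) GFP in HEPG2 cells carrying a CAGA-GFP reporter, in DMEM with 1% FBS. Well GFP was summed per cell; Activity was normalised to unstimulated and stimulated DMSO wells, then concentration-response fitting.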
IL-1B inflam inh = inflammasome signaling inhibition, IL-1 beta readout; activity change, % at 57.5 µM; actives 4.7% (n = 360,000); THP-1 LPS/ATP IL-1B secretion, AlphaLISA, 16 h; hits give low values; in the data active means activity change below about -50%; inconclusive means mostly about -30% to -49%
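THP-1 cells pretreated 1 hr with compounds (up to 57.5 uM final), then stimulated with LPS (250 ng/mL final) plus ATP (1.25 mM final); secreted IL-1B measured by AlphaLISA after 16 hr, decreased signal indicating inhibition.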
TDP1 cell noCPT = qHTS for Inhibitors of human tyrosyl-DNA phosphodiesterase 1 (TDP1): qHTS in cells in absence of CPT | AID 686978, 2013 | DT40 Tdp1-/- hTDP1 cells, no CPT, ATP luminescence, 48 h | Potency, µM (series often up to 46.2 µM), actives largely listed as inhibitors | actives 15% (n = 420,000); further: nearly all actives have a fitted effect of over 55% in size
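Growth of hTDP1-complemented DT40 Tdp1-knockout cells is measured by ATP luminescence after at least 48 hr compound exposure at 37 °C, with DMSO substituting for the 20 nM CPT used in the parallel screen.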
TDP1 inh = TDP1 (human) enzyme inhibition; AID 485290; Potency, µM (top dose mostly 130 µM), usual class: inhibitors; Q9NUW8; recombinant TDP1, AlphaScreen DNA substrate cleavage; actives 0.28% (n = 350,000); further: nearly all actives have a fitted effect of over 40% in size
Target sequence (Q9NUW8 whole entry, looked up): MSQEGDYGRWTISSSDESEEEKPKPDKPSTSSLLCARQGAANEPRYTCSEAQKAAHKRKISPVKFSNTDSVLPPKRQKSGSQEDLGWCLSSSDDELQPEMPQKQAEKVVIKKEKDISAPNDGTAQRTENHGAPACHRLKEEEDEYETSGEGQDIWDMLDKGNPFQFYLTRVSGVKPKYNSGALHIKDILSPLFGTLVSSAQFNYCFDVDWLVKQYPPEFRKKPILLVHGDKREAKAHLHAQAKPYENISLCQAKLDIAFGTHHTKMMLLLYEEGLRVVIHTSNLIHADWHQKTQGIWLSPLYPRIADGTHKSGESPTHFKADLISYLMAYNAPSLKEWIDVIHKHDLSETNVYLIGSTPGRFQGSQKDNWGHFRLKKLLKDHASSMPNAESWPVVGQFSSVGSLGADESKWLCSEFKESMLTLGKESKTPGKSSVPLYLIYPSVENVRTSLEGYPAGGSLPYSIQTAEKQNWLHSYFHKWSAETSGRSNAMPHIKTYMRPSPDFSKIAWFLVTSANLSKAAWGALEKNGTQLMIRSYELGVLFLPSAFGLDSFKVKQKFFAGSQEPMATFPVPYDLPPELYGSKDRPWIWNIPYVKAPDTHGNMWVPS
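Compounds were preincubated with Tdp1 (1 nM final) for 15 min at room temperature before substrate (15 nM final) started a 5 min reaction; beads (10 ug/ml final) were then added for 10 min before AlphaScreen detection.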
A number is an active result; 0 = inactive; ? = inconclusive; - = not tested or not shown; [ ] = another dose, or the depositor's remark. Unless noted, the call rests on the fitted dose curve; in most records, active means well fitted curve in the direction sought with a large enough effect; inconclusive means small, poorly fitted or top-dose-only effect, or another doubt; inactive means no such curve, though single readings can be large; an effect the other way counts as inactive or inconclusive.

SMILES	HepG2 viability	TDP1 cell CPT	TGFb SMAD3 inh	IL-1B inflam inh	TDP1 cell noCPT	TDP1 inh
Cc1cc(C(=O)N2CCCC(N3CCN(Cc4ccc5c(c4)OCO5)CC3)C2)n[nH]1 (configuration not stated)	0	0	0	0	0	0
COc1ccc(OC)c(CN2CCN(CCc3ccccc3)C(CCO)C2)c1 (configuration not stated)	0	12µM	0	0	?	0
COc1ccccc1NC(=O)C(=O)NCCC1CCCCN1S(=O)(=O)c1ccc(F)cc1 (configuration not stated)	0	15µM	0	0	18µM	0
CCCOCc1cc(CN2CCN(c3cccc(Cl)c3)CC2)c(O)c2ncccc12	0	5.8µM	?	-	5.17µM	0
Cc1ccc2onc(CC(=O)N3CCN(c4cccc(C)c4C)CC3)c2c1	0	?	?	-	?	0
O=C(/C=C/c1ccccc1)NCCO	-	?	-	-	?	0
Cc1ccc(/C([O-])=C(/C(=S)NCc2ccccc2)[n+]2ccccc2)cc1[N+](=O)[O-]	0	0	0	0	?	0
COc1ccc(C(=O)NNC(=O)C2CCCN(C3CC(=O)N(c4ccccc4)C3=O)C2)cc1 (configuration not stated)	0	0	0	0	0	0
COC(=O)C1=C(C)NC(=O)/C1=C\c1cc(C)n(-c2c(C)cccc2C)c1C	0	?	0	0	?	0
COc1ccc(OC)c(NC(=O)c2cc(OC(C)=O)cc(C(=O)Nc3cc(OC)ccc3OC)c2)c1	0	?	?	0	10.3µM	-
CSc1cccc(NC(=S)N2CCC(N(C)C3CCCCC3C)CC2)c1 (configuration not stated)	0	0	0	-68.7	?	0
CCS(=O)(=O)N1CC(=O)N(c2ccccc2C)C(C)(C(=O)NC2CCCCC2)C1 (configuration not stated)	0	0	0	-	0	0
Cc1ccc(C)c2c(/C=C/c3ccc(N(C)C)cc3)ccnc12	0	?	0	-	?	-
CC(C)c1ccc(Nc2ncc3c(n2)CCN(C(=O)Nc2ccc(F)c(Cl)c2)C3)cc1	0	?	?	0	?	-
Cc1ccc(N(CC(=O)NCCSCc2ccco2)S(=O)(=O)c2ccc(C)cc2)cc1	0	0	0	0	?	0
Cc1cc2oc3c(c(=O)c2cc1C)C(c1ccc(C(C)C)cc1)N(c1nc(C)c(C)s1)C3=O (configuration not stated)	0	0	0	-	0	0
COCCn1ccc2c(OCC(=O)Nc3cccc(C(F)(F)F)c3)cccc2c1=O	0	?	0	-	23µM	0
CNC[C@H](CC1CCCCC1)NC[C@H](Cc1ccccc1)NCCC12CC3CC(CC(C3)C1)C2	13µM	7.3µM	?	-100	13µM	-
Cc1ccc(NS(=O)(=O)c2cccc(C(=O)NCCc3c[nH]c4ccccc34)c2)c(C)c1	0	?	?	-78	?	0
Cc1onc(-c2ccccc2Cl)c1-c1nc(-c2ccccn2)no1	0	?	0	0	16µM	0
CSc1ccc(C2=CC(=O)C[C@H](c3ccc(Cl)cc3)C2)cc1	0	?	0	0	?	0
CC(C)CC(=O)n1nc(-c2ccco2)nc1NCc1ccc(Cl)cc1	0	?	0	-	0	0
COc1ccc(CCNC(=O)C2CCN(c3ncnc4c3nc3n4CCCCC3)CC2)c(OC)c1	0	0	0	-	0	0
COc1cc(/C=C/C(=O)OCC(=O)NC(=O)NC23CC4CC(CC(C4)C2)C3)ccc1OCC#N	0	?	0	?	21µM	0
CCOC(=O)Nc1ccc2c(CNC(C)c3ccccc3OC)cc(=O)oc2c1 (configuration not stated)	0	?	0	0	23µM	0
SMILES	HepG2 viability	TDP1 cell CPT	TGFb SMAD3 inh	IL-1B inflam inh	TDP1 cell noCPT	TDP1 inh
Cc1ccc(-n2nc(C)c3c(C)cc(=O)n(CC(=O)Nc4cc(Cl)ccc4C)c32)cc1	0	0	0	-	0	0
O=C(CN1C(=O)NC(CCc2ccccc2)C1=O)Nc1cccc(Br)c1 (configuration not stated)	0	?	0	0	16µM	0
CCCNC(=O)COc1coc(CN2CCN(c3cccc(Cl)c3)CC2)cc1=O	0	0	0	0	0	0
Cc1ccc(NS(=O)(=O)c2cc3c(cc2C)NC(=O)CO3)cc1C	-	-	-	-	-	0
CC(C)N(Cc1ccccc1)C(=O)Cn1ncc2c3ccccc3n(Cc3ccccc3)c2c1=O	0	?	0	-	18µM	0
COc1ccc(C2=NN(C(=O)c3ccco3)C(c3cccs3)C2)cc1OC (configuration not stated)	0	?	0	0	?	-
COc1cc(C(=O)OCC(=O)N(CC(C)C)C2CCS(=O)(=O)C2)cc(OC)c1C (configuration not stated)	0	0	0	0	0	31.6µM
O=C(C1CCC1)N1CCN(S(=O)(=O)c2ccc(Br)cc2Cl)CC1	0	?	0	0	?	0
CC(C)CC1OCCC=CC1C (configuration not stated)	-	-	-	-	-	0[21 µM]
CCCCNc1ccc(C(=O)OCCN(CC)CC)cc1	-	0	-	-	0	-
CC1CCN(S(=O)(=O)c2cc(C(=O)N3CCN(c4ncccn4)CC3)ccc2Br)CC1	0	?	0	0	23µM	0
COc1ccccc1N1CCN(CC(O)COc2ccc(C)cc2C)CC1 (configuration not stated)	0	?	0	-65	?	-
COc1ccc(-c2noc(CSc3nnc(Cc4ccccc4)n3-c3ccc(Cl)cc3)n2)cc1	0	?	?	?	?	0
O=C(CN1CCc2ccccc21)NN1CC(=O)N(c2ccc(Cl)cc2)CC1=O	0	0	0	0	0	0
NCCc1cnc(-c2cccc(C(F)(F)F)c2)[nH]1	-	-	-	-	-	0
Cc1nc2ccc(C(=O)O)cc2c2c1CC(C)S2 (configuration not stated)	0	0	0	0	0	20µM
CC(C)(C)N(Cc1ccccc1)C(=O)COC(=O)c1ccccc1SCC(=O)N1CCCC1	0	?	0	-51.9	?	-
CCC(C)c1ccc(O)c(NC(=O)c2cccnc2)c1 (configuration not stated)	0	?	0	0	?	0
O=C(NCCCCCCNC(=O)ON=C1CCCCC1)ON=C1CCCCC1	-	?	-	-	?	0
CC(=O)N[C@@H](CCCNC(=N)N)C(=O)N[C@H](CC1CCCCC1)C(=O)N[C@@H]1CCC2SC[C@@H](C(=O)N[C@H](CCCNC(=N)N)C(=O)N[C@H](Cc3ccc(Cl)cc3)C(N)=O)N2C1=O (some centres not stated)	-	-	-	-	-	0
CCCC(=O)Nc1ccc(C(=O)/C=C/c2ccc(SC)cc2)cc1	0	13µM	0	0	18µM	0
